Results reported in PubChem BioAssay (NCATS).
Records with an inconclusive call do not appear. Activity calls are given as the source filed them. Calls come from the whole dose curve; as a rule, active = well fitted inhibition curve with a large enough effect; inconclusive = small, poorly fitted or top-dose-only effect; inactive = flat fitted curve, though single readings scatter.

Tests used:
Assay in all cases: qHTS profiling for inhibitors of Plasmodium falciparum proliferation (AID 504749); note: nearly all actives have a fitted effect of over 60% in size
AA1029 = conditions: P. falciparum in erythrocytes, SYBR Green DNA, 72 h; series mostly up to 28.7 µM
Procedure, shortened: (§1)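 SYBR Green fluorescence of parasite DNA, read after lysis and overnight dark incubation, measured growth over 72 h in erythrocyte culture at 0.3% parasitemia and 2.5% hematocrit. Data normalised to DMSO and 0.29 uM artemisinin, with plate-drift correction.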

ATS95 = conditions: P. falciparum in erythrocytes, SYBR Green DNA, 72 h; series mostly up to 28.7 µM
Procedure, shortened: as §1

C2A = conditions: P. falciparum in erythrocytes, SYBR Green DNA, 72 h; series mostly up to 28.7 µM
Procedure, shortened: as §1

CP215 = conditions: P. falciparum in erythrocytes, SYBR Green DNA, 72 h; series mostly up to 28.7 µM
Procedure, shortened: as §1

CP217 = conditions: P. falciparum in erythrocytes, SYBR Green DNA, 72 h; series mostly up to 28.7 µM
Procedure, shortened: as §1

CP250 = conditions: P. falciparum in erythrocytes, SYBR Green DNA, 72 h; series mostly up to 12.8 µM
Procedure, shortened: as §1

CP252 = conditions: P. falciparum in erythrocytes, SYBR Green DNA, 72 h; series mostly up to 12.8 µM
Procedure, shortened: as §1

CP269 = conditions: P. falciparum in erythrocytes, SYBR Green DNA, 72 h; series mostly up to 28.7 µM
Procedure, shortened: as §1

CP297 = conditions: P. falciparum in erythrocytes, SYBR Green DNA, 72 h; series mostly up to 28.7 µM
Procedure, shortened: as §1

CP315 = conditions: P. falciparum in erythrocytes, SYBR Green DNA, 72 h; series mostly up to 28.7 µM
Procedure, shortened: as §1

CP325 = conditions: P. falciparum in erythrocytes, SYBR Green DNA, 72 h; series mostly up to 28.7 µM
Procedure, shortened: as §1

CP329 = conditions: P. falciparum in erythrocytes, SYBR Green DNA, 72 h; series mostly up to 28.7 µM
Procedure, shortened: as §1

DIV14 = conditions: P. falciparum in erythrocytes, SYBR Green DNA, 72 h; series mostly up to 28.7 µM
Procedure, shortened: as §1

DIV17 = conditions: P. falciparum in erythrocytes, SYBR Green DNA, 72 h; series mostly up to 28.7 µM
Procedure, shortened: as §1

JCK = conditions: P. falciparum in erythrocytes, SYBR Green DNA, 72 h; series mostly up to 28.7 µM
Procedure, shortened: as §1

N140 = conditions: P. falciparum in erythrocytes, SYBR Green DNA, 72 h; series mostly up to 28.7 µM
Procedure, shortened: as §1

P93_24 = conditions: P. falciparum in erythrocytes, SYBR Green DNA, 72 h; series mostly up to 28.7 µM
Procedure, shortened: as §1

PAD = conditions: P. falciparum in erythrocytes, SYBR Green DNA, 72 h; series mostly up to 28.7 µM
Procedure, shortened: as §1

SC27B = conditions: P. falciparum in erythrocytes, SYBR Green DNA, 72 h; series mostly up to 28.7 µM
Procedure, shortened: as §1

TAB165 = conditions: P. falciparum in erythrocytes, SYBR Green DNA, 72 h; series mostly up to 28.7 µM
Procedure, shortened: as §1

Measured: Potency

Oc1ccc2c3c1O[C@H]1[C@@H](O)CC[C@@]4(O)C(C2)N(CC2CCC2)CCC314 (stereo not given in full)
inactive: AA1029 | ATS95 | C2A | CP215 | CP217 | CP250 | CP252 | CP269 | CP297 | CP315 | CP325 | CP329 | DIV14 | DIV17 | JCK | N140 | P93_24 | PAD | SC27B | TAB165

CCCC[N+]1(C)C2CC(OC(=O)C(CO)c3ccccc3)CC1C1OC12 (stereo not given)
inactive: AA1029 | ATS95 | C2A | CP215 | CP217 | CP250 | CP252 | CP269 | CP297 | CP315 | CP325 | CP329 | DIV14 | DIV17 | JCK | N140 | P93_24 | PAD | SC27B | TAB165

CC(C)(O)C1C2OC(=O)C1[C@]1(O)C[C@H]3O[C@]34C(=O)O[C@H]2[C@]14C (stereo not given in full) (tested in a mixture with another compound)
inactive: AA1029 | ATS95 | C2A | CP215 | CP217 | CP250 | CP252 | CP269 | CP297 | CP315 | CP325 | CP329 | DIV14 | DIV17 | JCK | N140 | P93_24 | PAD | SC27B | TAB165
